Assay [1] can be described thus: Quantitative high throughput screen for delayed death inhibitors of the malarial parasite plastid, 96 hour incubation (AID 488745). Also: nearly all actives have a fitted effect of over 70% in size. Also: potency is read from the fitted curve at half-maximal effect. In outline: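 Decreased firefly luciferase luminescence indicates inhibited growth of reporter-integrated P. falciparum after two generations (96 h, 37 C, 5% CO2). Infected erythrocytes at 0.1% parasitemia, 2% hematocrit, in Albumax-supplemented RPMI 1640.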

Assay [2] in a line: Quantitative high throughput screen for delayed death inhibitors of the malarial parasite plastid, 48 hour incubation (AID 488752). Also: nearly all actives have a fitted effect of over 65% in size. Also: potency is read from the fitted curve at half-maximal effect. Put shortly:
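One-generation (48 h) growth assay: a decrease in luciferase signal from an integrated reporter in P. falciparum-infected red cells (0.1% parasitemia, 2% hematocrit) after compound exposure at 37 C indicates parasite inhibition.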

The target in assay [3] is M-phase phosphoprotein 8 (Homo sapiens) (UniProt Q99549). As to the kind of experiment: qHTS Validation Assay for Inhibitors for MPP8 Chromodomain Interactions with Methylated Histone Tails (AID 488949). Also: nearly all actives have a fitted effect of over 55% in size. Also: potency is read from the fitted curve at half-maximal effect. In outline: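 50 nM MPP8 + 50 nM b-H3K9me3 peptide, PBS pH 7.4/0.01% Tween-20, 30 min RT; + cpd 30 min RT; + AlphaScreen donor/Ni-chelate acceptor beads 10 ug/mL final, 30 min dark; luminescence read.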
On the technique in general: qHTS replaces the single test concentration by a dilution series.

Assay [4] has as its target Transient receptor potential cation channel subfamily V member 1 (Homo sapiens) (UniProt Q8NER1). Put plainly: HTS Assay for Compounds that Act as Enhancers of the Vanilloid Receptor 1 (AID 488979). Also: 0% is about no effect. In outline:
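TRPV1 cells loaded with Fluo-8 calcium dye; compound added and Ca2+ signal (ex 480/em 520 nm) followed 3 min, then capsaicin at EC20 added and read 2 more min to detect enhancement.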

The target of assay [5] is Thyrotropin receptor (Homo sapiens) (UniProt P16473). Put plainly: qHTS Assay for Antagonists of the Thyroid Stimulating Hormone Receptor (AID 488980). Also: series mostly up to about 58 µM; 0% is about no effect. Put shortly:
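Readout is cAMP by HTRF competition between cellular cAMP and cAMP-d2 for a cryptate-labelled antibody. Antagonism was assessed in TSHR-transfected HEK293 cells stimulated with 4 nM TSH (EC80, final) in the presence of RO 20-1724.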

Assay [6] has as its target Thyrotropin-releasing hormone receptor (Homo sapiens) (UniProt P34981). Put plainly: qHTS for Small Molecule Agonists and Allosteric Enhancers of Human TRH Receptor: Validation Screen for Agonists (AID 493127;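 active = calcium activation more than 3 SD above the typical response in the agonist read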;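 also: intracellular calcium rise by fluo-8 fluorescence before TRH EC20 addition; 0% is about no effect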). Particulars: TRH receptor agonist cell assay; at 2 µM; stronger effect = higher value. In outline:
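Compound-evoked intracellular calcium release in fluo-8-loaded TRHR cells, read kinetically on FDSS (Ex 480/Em 530, 1 s/cycle) after 23 nL pintool transfer. Agonist phase preceded 10 nM TRH EC20 addition.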

Assay [7] addresses Thioredoxin reductase 1, cytoplasmic (Rattus norvegicus) (UniProt O89049). As to the kind of experiment: qHTS Assay for Substrates of Mammalian Selenoprotein Thioredoxin Reductase 1 (TrxR1) (AID 488772).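 Also: series mostly up to about 57 µM; 0% is about no effect; a drop in NADPH fluorescence below the no-compound background marks a TrxR1 substrate.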 Put shortly:
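In this dual-purpose format, potential substrates are identified from the first fluorescence read after selenite addition, not from the 8-minute delta. Rat enzyme is preincubated with NADPH and then with compound at ~22 deg C.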

Assay [8] has the same target. Put plainly: qHTS Assay for Inhibitors of Mammalian Selenoprotein Thioredoxin Reductase 1 (TrxR1) (AID 488773). Also: nearly all actives have a fitted effect of over 40% in size. Also: potency is read from the fitted curve at half-maximal effect. Particulars: Potency: inhibition. In outline: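 Inhibition is scored from the loss of NADPH fluorescence between first and last reads of an 8-min kinetic run. Selenite (400 uM) was the substrate, added after 15 min compound preincubation at room temperature.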

For assay [9], the target named is Flap endonuclease 1 (Homo sapiens) (UniProt P39748). Put plainly: qHTS Validation Assay for the Inhibitors of Human Flap endonuclease 1 (FEN1) (AID 488816). Also: % is scaled to controls: 0 for no effect and ±100 for the full control effect. In outline: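 Enzyme reagent 10 nM; cpds pinned; 15 min RT preinc.; substrate 50 nM final; reads t=0 and 15 min; no-enzyme buffer wells as neg. control; normalized data, 4-parameter Hill fit.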
The target in assay [10] is Methanococcus maripaludis chaperonin (MmCpn) (UniProt Q6LX38). Put plainly: High-Throughput Screening for Modulators of Cytosolic Chaperonin Activity: MmCpn Primary Screen (AID 488978).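 Also: 50 nM MmCpn enzyme hydrolysing 30 µM ATP at 37 °C; 0% is about no effect.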 In outline:
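Steps: chaperonin 50 nM final; add compound, 5 min RT; start with ATP, 30 uM final; hold 10 min at 37C; add ADP Transcreener HTRF reagent, 5 min; read ex 320, em 590 and 665 nm.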

Assay [11] concerns the target D(1A) dopamine receptor (Homo sapiens) (UniProt P21728). As to the kind of experiment: HTS Assay for Allosteric Agonists of the Human D1 Dopamine Receptor: Primary Screen for Agonists (AID 488981). Also: 0% is about no effect. Put shortly:
(§1)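 Tetracycline-induced HEK293 Trex D1 cells with forced coupling to calcium, loaded with no-wash calcium dye; kinetic fluorescence read 180 s after compound addition for agonism, then a further 180 s after an EC20 dopamine challenge for potentiation.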

Assay [12] shares this target. As to the kind of experiment: HTS Assay for Allosteric Agonists of the Human D1 Dopamine Receptor: Primary Screen for Potentiators (AID 488982). Also: 0% is about no effect. In outline:
as §1

For assay [13] the target is unchanged. As to the kind of experiment: HTS Assay for Allosteric Agonists of the Human D1 Dopamine Receptor: Primary Screen for Antagonists (AID 488983).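 Also: calcium flux response to an EC80 dopamine challenge measured with no-wash dye; nearly all actives have a fitted effect of over 65% in size.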 Also: potency is read from the fitted curve at half-maximal effect. Put shortly: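 Calcium-flux read-out in inducible HEK293 T-REx cells expressing D1, dye-loaded 30–90 min at room temperature. Kinetic reads: 180 s after compound (agonist phase), then 180 s after an EC80 dopamine challenge.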

Assay [14] is described as follows: Validation screen for small molecules that induce genotoxicity in human embryonic kidney (HEK293T) cells expressing luciferase-tagged ELG1 (AID 493106). Also: 0% is about no effect. In outline:
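ELG1-luciferase reporter readout (ONE-Glo, 30 min, room temperature) after 16 hr compound treatment at 37 °C of HEK293T cells at 2,000 per well. Rising luminescence flags genotoxic stress.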

The target of assay [15] is ATPase family AAA domain-containing protein 5 (Homo sapiens) (UniProt Q96QE3). As to the kind of experiment: Validation screen for small molecules that inhibit ELG1-dependent DNA repair in human embryonic kidney (HEK293T) cells expressing luciferase-tagged ELG1 (AID 493107). Also: nearly all actives have a fitted effect of over 70% in size. Also: potency is read from the fitted curve at half-maximal effect. In outline:
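Luciferase read-out, ONE-Glo, 30 min at room temperature, follows 16 h co-exposure at 37 C of compound and the DNA-damaging agent 5-fluorouridine. Cells: HEK293T with ELG1-luciferase fusion, 2,000 per well, DMSO as vehicle.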

The nature of assay [16]: Nrf2 qHTS screen for inhibitors: Validation (AID 493153; active = well fitted inhibition curve with a large enough effect in the main read-out, with a control signal flat, not every such curve was filed as active). Particulars: Potency: luciferase luminescence; viability change: measured here: cytotoxicity max response. Put shortly: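 Concentration-response on A549 ARE_Fluc reporter cells exposed 18-24 h at 37 C, 5% CO2. Cytotoxicity read first by CellTiter-Fluor fluorescence (Ex 405/Em 525), then Nrf2 inhibition by BugLite luminescence after 15 min.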

Assay [17] is described as follows: qHTS for Inhibitors of Cell Surface uPA Generation: Validation Assay (AID 493164).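 Also: RAW 264.7 macrophage cells exposed to compound for 18 h; 0% is about no effect.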 Put shortly: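 ATP-Lite luminescence read-out: ATP remains high when uPA activity-dependent LF translocation into the cytoplasm is blocked. RAW 264.7 cells, 18 h compound exposure at 37 C; 7-point titration, 2.45 nM to 38.3 uM final.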
In assay [18] the target is Chromobox protein homolog 1 (Homo sapiens) (UniProt P83916). As to the kind of experiment: qHTS Validation Assay for Inhibitors of HP1-beta Chromodomain Interactions with Methylated Histone Tails (AID 488953). Also: nearly all actives have a fitted effect of over 50% in size. Also: potency is read from the fitted curve at half-maximal effect. Put shortly:
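AlphaScreen proximity signal from streptavidin donor and nickel chelate acceptor beads (final 10 ug/mL) after 30 min dark incubation. Compounds had 30 min at room temperature with preformed complex of 50 nM HP1-beta and 50 nM b-H3(1-18)K9me3 in PBS pH 7.4 with 0.01% Tween-20.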

In assay [19] the target is ATP-dependent 6-phosphofructokinase (Trypanosoma brucei brucei) (UniProt O15648). Put plainly: qHTS Assay to Find Inhibitors of T. brucei phosphofructokinase: hit validation (AID 492961).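 Also: luminescence reports ADP formed as PFK phosphorylates fructose-6-phosphate with ATP; series mostly up to about 51 µM; % is scaled to controls: 0 for no effect and ±100 for the full control effect.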 In outline:
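Inhibition of parasite PFK is measured as reduced ADP formation, quantified via luciferase after ATP depletion. Assay used 0.1 mM ATP, 0.5 mM F6P, 1.25 nM enzyme, 45 min incubation.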

Inconclusive results are not listed. The source holds several records for some structures; these can differ, active in one and inactive in another. Calls of active or inactive are those of the source. Unless noted, calls follow the shape of the dose curve; as a rule, active = well fitted curve in the direction sought with a large enough effect; inconclusive = small, poorly fitted or top-dose-only effect, or another doubt; inactive = no such curve, though single readings can be large; an effect the other way counts as inactive or inconclusive.

Flap endonuclease 1 (Homo sapiens), sequence (P39748 whole entry, looked up): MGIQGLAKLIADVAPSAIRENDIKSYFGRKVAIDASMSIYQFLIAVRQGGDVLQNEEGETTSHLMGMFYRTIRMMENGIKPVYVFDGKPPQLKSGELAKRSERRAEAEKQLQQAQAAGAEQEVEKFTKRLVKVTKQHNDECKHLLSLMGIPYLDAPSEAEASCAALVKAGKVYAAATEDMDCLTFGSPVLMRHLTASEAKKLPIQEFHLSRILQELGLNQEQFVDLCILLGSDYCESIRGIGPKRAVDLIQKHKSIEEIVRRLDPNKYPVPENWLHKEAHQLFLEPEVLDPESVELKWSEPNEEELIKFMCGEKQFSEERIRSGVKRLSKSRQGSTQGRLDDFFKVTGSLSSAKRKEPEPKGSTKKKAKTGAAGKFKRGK
Thyrotropin receptor (Homo sapiens), sequence (P16473 whole entry, looked up): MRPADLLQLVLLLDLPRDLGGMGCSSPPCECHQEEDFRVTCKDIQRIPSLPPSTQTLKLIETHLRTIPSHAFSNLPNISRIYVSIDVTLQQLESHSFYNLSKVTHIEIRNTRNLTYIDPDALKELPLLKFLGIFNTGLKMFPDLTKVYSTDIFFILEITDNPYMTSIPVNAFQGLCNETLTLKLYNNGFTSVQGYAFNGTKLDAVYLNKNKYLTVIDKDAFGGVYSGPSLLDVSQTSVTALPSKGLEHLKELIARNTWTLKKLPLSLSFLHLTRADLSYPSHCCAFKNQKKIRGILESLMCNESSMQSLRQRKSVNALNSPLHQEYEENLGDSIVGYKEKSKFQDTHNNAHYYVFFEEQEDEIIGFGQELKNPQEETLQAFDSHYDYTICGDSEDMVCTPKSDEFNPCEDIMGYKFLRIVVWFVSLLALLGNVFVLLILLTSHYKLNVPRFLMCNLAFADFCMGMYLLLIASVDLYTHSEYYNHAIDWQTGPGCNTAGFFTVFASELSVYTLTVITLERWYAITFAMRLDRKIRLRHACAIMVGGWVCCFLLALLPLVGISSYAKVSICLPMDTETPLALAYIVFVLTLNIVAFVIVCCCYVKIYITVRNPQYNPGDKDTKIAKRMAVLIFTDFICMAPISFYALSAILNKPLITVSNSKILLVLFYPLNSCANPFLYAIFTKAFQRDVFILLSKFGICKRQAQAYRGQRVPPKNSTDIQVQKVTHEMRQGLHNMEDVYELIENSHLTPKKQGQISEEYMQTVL
Thyrotropin-releasing hormone receptor (Homo sapiens), sequence (P34981 whole entry, looked up): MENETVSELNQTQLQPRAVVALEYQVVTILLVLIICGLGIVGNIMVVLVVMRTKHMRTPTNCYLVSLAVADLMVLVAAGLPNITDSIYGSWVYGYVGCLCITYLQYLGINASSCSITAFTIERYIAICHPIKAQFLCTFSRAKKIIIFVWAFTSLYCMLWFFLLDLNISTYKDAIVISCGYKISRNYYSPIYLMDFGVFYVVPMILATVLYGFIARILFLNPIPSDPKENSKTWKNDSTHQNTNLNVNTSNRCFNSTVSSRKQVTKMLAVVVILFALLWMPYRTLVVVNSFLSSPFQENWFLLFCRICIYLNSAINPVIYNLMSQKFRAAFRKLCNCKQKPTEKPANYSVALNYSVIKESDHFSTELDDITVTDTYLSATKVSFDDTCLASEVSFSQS
Methanococcus maripaludis chaperonin (MmCpn), sequence (Q6LX38 1-543): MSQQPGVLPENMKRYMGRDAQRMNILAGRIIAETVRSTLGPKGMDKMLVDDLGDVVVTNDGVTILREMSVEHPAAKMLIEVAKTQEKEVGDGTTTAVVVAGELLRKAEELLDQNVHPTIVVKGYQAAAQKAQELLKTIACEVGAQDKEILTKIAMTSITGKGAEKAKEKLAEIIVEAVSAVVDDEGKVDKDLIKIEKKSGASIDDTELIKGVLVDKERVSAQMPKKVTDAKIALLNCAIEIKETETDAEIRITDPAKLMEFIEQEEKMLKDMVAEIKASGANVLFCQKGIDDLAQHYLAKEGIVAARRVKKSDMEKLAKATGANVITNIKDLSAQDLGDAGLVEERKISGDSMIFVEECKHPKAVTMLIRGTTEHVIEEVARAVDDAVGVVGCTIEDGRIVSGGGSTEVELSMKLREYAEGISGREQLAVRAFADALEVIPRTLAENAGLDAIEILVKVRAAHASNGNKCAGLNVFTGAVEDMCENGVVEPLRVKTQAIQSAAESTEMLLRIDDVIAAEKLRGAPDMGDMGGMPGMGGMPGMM
Transient receptor potential cation channel subfamily V member 1 (Homo sapiens), sequence (Q8NER1 whole entry, looked up): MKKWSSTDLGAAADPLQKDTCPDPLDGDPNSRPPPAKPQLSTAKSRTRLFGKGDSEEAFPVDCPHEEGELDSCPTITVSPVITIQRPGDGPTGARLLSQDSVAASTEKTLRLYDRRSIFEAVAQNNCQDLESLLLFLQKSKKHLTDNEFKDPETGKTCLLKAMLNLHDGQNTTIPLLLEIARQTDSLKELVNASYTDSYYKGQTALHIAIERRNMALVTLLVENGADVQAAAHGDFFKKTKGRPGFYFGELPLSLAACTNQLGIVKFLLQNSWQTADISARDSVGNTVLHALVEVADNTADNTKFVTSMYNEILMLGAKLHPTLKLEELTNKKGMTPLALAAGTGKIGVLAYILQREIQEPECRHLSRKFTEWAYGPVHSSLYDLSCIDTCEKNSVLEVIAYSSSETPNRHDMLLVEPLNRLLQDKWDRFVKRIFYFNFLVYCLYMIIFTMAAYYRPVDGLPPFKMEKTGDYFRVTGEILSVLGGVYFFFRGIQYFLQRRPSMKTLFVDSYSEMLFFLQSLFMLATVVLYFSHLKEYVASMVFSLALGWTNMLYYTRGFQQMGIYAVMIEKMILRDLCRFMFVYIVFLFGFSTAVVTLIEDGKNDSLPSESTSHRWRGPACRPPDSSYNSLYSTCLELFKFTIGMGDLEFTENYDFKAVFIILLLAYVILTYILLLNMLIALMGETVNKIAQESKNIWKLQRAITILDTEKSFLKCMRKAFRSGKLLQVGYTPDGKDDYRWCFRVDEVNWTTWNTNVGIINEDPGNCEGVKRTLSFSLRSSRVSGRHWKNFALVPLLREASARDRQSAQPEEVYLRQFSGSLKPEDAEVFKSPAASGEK
M-phase phosphoprotein 8 (Homo sapiens), sequence (Q99549 whole entry, looked up): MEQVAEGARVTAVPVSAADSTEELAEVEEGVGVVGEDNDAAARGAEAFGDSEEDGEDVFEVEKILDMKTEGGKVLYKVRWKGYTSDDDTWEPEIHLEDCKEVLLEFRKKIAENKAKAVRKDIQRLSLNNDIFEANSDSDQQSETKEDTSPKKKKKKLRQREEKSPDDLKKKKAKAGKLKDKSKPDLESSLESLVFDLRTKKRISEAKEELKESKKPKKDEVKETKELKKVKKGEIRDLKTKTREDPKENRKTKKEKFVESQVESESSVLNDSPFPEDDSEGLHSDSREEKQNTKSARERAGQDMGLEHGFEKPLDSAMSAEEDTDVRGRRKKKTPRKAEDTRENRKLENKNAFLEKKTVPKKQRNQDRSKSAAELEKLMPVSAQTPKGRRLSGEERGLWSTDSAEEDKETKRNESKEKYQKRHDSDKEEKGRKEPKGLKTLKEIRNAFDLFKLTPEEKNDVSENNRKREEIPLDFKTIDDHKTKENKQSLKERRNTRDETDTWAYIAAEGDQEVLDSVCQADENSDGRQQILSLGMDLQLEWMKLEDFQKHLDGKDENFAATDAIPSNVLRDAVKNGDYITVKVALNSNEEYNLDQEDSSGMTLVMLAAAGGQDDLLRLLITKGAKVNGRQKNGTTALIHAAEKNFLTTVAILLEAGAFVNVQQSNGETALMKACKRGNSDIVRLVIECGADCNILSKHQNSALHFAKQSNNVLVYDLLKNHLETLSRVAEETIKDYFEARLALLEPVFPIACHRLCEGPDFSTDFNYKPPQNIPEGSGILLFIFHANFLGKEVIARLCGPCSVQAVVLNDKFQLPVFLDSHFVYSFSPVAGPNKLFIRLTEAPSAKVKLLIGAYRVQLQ
D(1A) dopamine receptor (Homo sapiens), sequence (P21728 whole entry, looked up): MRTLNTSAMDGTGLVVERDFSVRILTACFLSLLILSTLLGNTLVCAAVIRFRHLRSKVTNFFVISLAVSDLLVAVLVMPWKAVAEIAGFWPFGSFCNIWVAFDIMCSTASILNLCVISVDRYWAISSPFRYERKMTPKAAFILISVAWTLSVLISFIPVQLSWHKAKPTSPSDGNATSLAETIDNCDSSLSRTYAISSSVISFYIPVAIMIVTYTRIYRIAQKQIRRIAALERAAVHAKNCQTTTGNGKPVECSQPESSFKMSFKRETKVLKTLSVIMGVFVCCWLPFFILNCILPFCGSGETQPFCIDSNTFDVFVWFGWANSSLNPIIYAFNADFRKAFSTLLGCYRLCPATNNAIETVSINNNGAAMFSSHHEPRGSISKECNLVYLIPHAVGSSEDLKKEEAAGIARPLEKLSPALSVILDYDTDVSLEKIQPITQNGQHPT
Thioredoxin reductase 1, cytoplasmic (Rattus norvegicus), sequence (O89049 whole entry, looked up): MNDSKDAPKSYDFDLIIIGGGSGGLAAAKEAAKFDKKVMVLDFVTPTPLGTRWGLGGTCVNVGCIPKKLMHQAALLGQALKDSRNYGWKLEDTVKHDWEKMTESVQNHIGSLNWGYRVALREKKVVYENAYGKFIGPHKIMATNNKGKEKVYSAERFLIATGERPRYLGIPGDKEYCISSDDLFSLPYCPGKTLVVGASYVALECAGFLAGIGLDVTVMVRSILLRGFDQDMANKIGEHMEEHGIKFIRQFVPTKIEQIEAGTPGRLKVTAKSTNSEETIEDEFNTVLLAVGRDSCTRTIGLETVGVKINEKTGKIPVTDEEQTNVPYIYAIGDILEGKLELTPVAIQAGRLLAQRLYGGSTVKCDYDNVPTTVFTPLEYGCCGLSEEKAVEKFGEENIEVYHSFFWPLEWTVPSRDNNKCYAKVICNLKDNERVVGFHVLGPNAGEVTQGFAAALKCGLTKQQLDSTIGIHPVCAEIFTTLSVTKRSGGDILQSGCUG
Chromobox protein homolog 1 (Homo sapiens), sequence (P83916 whole entry, looked up): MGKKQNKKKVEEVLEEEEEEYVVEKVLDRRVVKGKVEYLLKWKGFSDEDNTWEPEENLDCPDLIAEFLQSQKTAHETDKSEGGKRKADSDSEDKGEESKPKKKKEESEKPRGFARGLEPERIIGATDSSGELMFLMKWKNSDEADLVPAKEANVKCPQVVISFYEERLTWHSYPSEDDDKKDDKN

On to `CCCN1CCCC2Cc3[nH]ncc3CC21` (stereo not given), for which the Potency entry in assay [1], in [2] and in assay [3] was “inactive” in each case. The outcome in assay [4] and in [5] was inactive. In [6], the activation was -0.5% (inactive).

For the compound `NC(N)=NOCC[C@H](N)C(=O)O`, the Potency entry in assay [1], in assay [2], in assay [8], in [9], in [3] and in assay [11] was “inactive” in each case. The Potency result in [12], in assay [13], in [14], in assay [15] and in assay [16] was “inactive” in each case. Also, the compound was called inactive in [7], in [10], in [4] and in [17]. Besides, in [6], the activation was -0.375% (inactive). In addition, the viability change in assay [16] is 10.2%.

As to `COc1cc(CC(C)N)c(OC)cc1I` (stereo not given), the Potency entry in assay [1], in assay [2], in assay [8], in assay [9], in assay [3] and in assay [11] was “inactive” throughout. In addition, the Potency entry in assay [12], in assay [13], in assay [14] and in assay [16] was “inactive” in each case. Also, the compound was classed as inactive in assay [7], in assay [10], in [4] and in [17]. In addition, the activation in [6] was 0.562% (inactive). Moreover, in assay [16], the viability change was -12.3%.

Turning to `CCn1cnc2c(Nc3cccc(Cl)c3)nc(N[C@@H]3CCCC[C@@H]3N)nc21`, the Potency was 0.208 µM (active) in assay [1]; 5.86 µM (active) in assay [2]; 39.8 µM (active) and inactive in assay [3]; 39.8 µM (active) in [18]; 4.61 µM (active) in assay [15]. Besides, the outcome in assay [7] and in assay [10] was inactive. Further, the Potency entry in assay [8], in assay [12] and in [13] was “inactive” each time. In addition, the activation in [6] is 3.88% (inactive).

Take `Cc1sc2ccccc2c1CC1=NCCN1`: the Potency entry in assay [1], in [2], in assay [8], in [3], in assay [11] and in assay [12] was “inactive” throughout. In addition, the Potency entry in assay [19] and in assay [15] was “inactive” in each case. Also, the call in assay [7], in [10], in [4] and in assay [17] was inactive. Also, the Potency in assay [13] is 10 µM (active). In assay [6], the activation was 1.12% (inactive).

As for `CC(C)(C)c1o[nH]c(=O)c1CC(N)C(=O)O` (stereo not given), the Potency result in assay [1], in [2], in [8], in assay [3], in assay [11] and in assay [12] was “inactive” throughout. Also, the Potency result in assay [13], in [15] and in assay [16] was “inactive” each time. The outcome in assay [7], in assay [10], in assay [4], in [5] and in assay [17] was inactive. Also, the activation in assay [6] is 0.625% (inactive). In addition, the viability change in [16] was 8%.

On to `C=CCN1CC[C@]23c4c5ccc(O)c4O[C@@H]2/C(=N/N=C2\CC[C@@]4(O)C6Cc7ccc(O)c8c7[C@@]4(CCN6CC=C)[C@@H]2O8)CC[C@@]3(O)C1C5`, for which the Potency in assay [1] was 2.94 µM (active); in [2], 3.29 µM (active); in assay [8], 11.9 µM (active). The compound was classed as inactive in assay [7], in [10], in [4] and in assay [17]. Further, the Potency result in assay [9], in [3], in assay [11], in assay [12], in assay [13] and in assay [14] was “inactive” each time. In addition, the Potency result in assay [16] is “inactive”. Moreover, the activation in [6] was 2.38% (inactive). Besides, in assay [16], the viability change was -1.45%.

Turning to `O=P(O)(O)C(Cl)(Cl)P(=O)(O)O`, the Potency result in [1], in [2], in [3] and in assay [19] was “inactive” in each case. In addition, the outcome in assay [4] and in assay [5] was inactive. The activation in assay [6] is -0.25% (inactive).

Turning to `C#CCN[C@H](C)Cc1ccccc1`, the Potency entry in assay [1], in assay [2], in assay [8], in assay [3], in assay [18] and in assay [11] was “inactive” each time. Moreover, the Potency entry in assay [12], in assay [13], in assay [15] and in [16] was “inactive” each time. Besides, the result in [7], in assay [10], in assay [4], in assay [5] and in assay [17] was inactive. Besides, the activation in assay [6] was 1.31% (inactive). Besides, in [16], the viability change is 0.263%.

For the origin of these results see PubChem BioAssay (NCATS).
